Sampled rows, rich in hits. Any-hit rate of the full collection: about 0.92%.
PKM2 activator – qHTS Assay for Activators of Human Muscle isoform 2 Pyruvate Kinase; purified PKM2, Kinase-Glo ATP luminescence, activation; response scale: 0% is enzyme alone, no compound; Potency, µM (titrated, usually from 57.5 µM), for the others: top-dose activation, actives largely listed as activators; 260,000 tested, 0.34% active; further: potency means the concentration at half of the fitted maximal effect; on the % scale 0 is the no-effect control and ±100 the full control effect; nearly all actives have a fitted effect of over 55% in size
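Kinase-Glo luminescence reports ATP generated from ADP (0.1 mM) and PEP (0.5 mM) by purified hPK-M2 after 1 h at room temperature, pH 7.2 imidazole buffer; intermediate enzyme activity allows detecting inhibitors and activators.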
miR-21 reporter – qHTS Assay for Modulators of miRNAs and/orActivators of miR-21; HeLa miR-21 FLuc reporter, luciferase, 48 h; Potency, µM (doses to about 38.3 µM), for inactives: at the highest dose activity change, positive = activation, hits mostly activators; 340,000 tested, under 10 active; AID 2288, 2010;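 further: % of control where 0% means no effect; miR-21 action dims this reporter so a rising signal means less miR-21 action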
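Luminescence from a firefly luciferase reporter carrying a miR-21 binding site downstream, stably expressed under a CMV promoter in HeLa cells that make miR-21 endogenously, reports miRNA modulation after 48 h compound exposure up to approximately 40uM final.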
RXFP1 agonist – qHTS Assay for Agonists of the Relaxin Receptor RXFP1; 370,000 tested, 0.3% active; HEK293T-RXFP1 cAMP TR-FRET, 30 min; response scale: percent of porcine relaxin response, buffer zero; Relaxin receptor 1 (Homo sapiens), Q9HBX9; Potency, µM (series often up to 57.5 µM), for inactives: at the top dose activation, most hits filed as activators; AID 2676, 2010; further: potency means the concentration at half of the fitted maximal effect; on the % scale 0 is the no-effect control and ±100 the full control effect; nearly all actives have a fitted effect of over 60% in size
Target sequence (Q9HBX9 whole entry, looked up): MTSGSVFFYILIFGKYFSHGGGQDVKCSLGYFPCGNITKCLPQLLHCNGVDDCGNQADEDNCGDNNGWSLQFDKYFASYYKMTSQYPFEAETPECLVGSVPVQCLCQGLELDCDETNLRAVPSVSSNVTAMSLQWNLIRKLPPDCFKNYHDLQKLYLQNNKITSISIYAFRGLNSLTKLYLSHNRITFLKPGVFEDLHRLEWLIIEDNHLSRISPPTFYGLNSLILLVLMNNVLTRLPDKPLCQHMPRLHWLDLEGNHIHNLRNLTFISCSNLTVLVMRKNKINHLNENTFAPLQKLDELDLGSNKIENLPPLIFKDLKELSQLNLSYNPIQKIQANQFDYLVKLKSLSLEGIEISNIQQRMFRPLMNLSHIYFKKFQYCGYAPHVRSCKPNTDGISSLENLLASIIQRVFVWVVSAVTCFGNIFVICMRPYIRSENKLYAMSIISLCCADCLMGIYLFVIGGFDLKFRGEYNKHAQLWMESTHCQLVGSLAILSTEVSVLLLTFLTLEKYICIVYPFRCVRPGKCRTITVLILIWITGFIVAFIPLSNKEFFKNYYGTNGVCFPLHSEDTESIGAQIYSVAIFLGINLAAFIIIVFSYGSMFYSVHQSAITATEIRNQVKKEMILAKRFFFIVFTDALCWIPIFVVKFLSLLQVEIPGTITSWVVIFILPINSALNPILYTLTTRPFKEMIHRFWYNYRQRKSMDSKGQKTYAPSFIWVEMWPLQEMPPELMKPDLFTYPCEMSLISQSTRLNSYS
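cAMP rise read by TR-FRET after 30 min, 37C compound exposure (up to 58 uM) in RXFP1-transfected HEK293 cells with Ro 20174 present. EC50 from Hill-equation fits, with 29 nM porcine relaxin as 100% and buffer as basal.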
GALK inhibitor – qHTS Assay for Inhibitors of Human Galactokinase (GALK); Potency, µM (doses to about 57.5 µM), for the others: at the top dose activity change, negative = inhibition, actives largely listed as inhibitors; AID 1868, 2009; 270,000 tested, 0.007% active; Purified GALK, Kinase-Glo residual ATP luminescence; P51570; further: potency means the concentration at half of the fitted maximal effect; on the % scale 0 is the no-effect control and ±100 the full control effect
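Human GALK (5 nM) with 35 uM ATP and 100 uM galactose in 20 mM HEPES pH 8.0, 5 mM MgCl2, 60 mM NaCl, 1 mM DTT, 0.01% BSA. After 1 h at room temperature, leftover ATP was read by Kinase-Glo Plus luminescence.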
Luc counter – Counterscreen for Luciferase (Kinase-Glo TM) Inhibition; Luciferin 4-monooxygenase (Photuris pensylvanica), Q27757; Kinase-Glo luciferase, ATP luminescence, 8 min; Potency, µM (doses to about 38.3 µM), for the others: at the top dose activity change, negative = inhibition, hits mostly inhibitors; 200,000 tested, 0.28% active; further: potency means the concentration at half of the fitted maximal effect; on the % scale 0 is the no-effect control and ±100 the full control effect; nearly all actives have a fitted effect of over 60% in size
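Compounds were added to a substrate mix at pH 7.2 (50 mM imidazole, 10 uM ATP, within the enzyme's linear range), followed by Kinase-Glo detection reagent; luminescence was measured after 8 minutes at ambient temperature.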
RXFP1 antag – qHTS Assay for Antagonists of the Relaxin Receptor RXFP1. AID 1259400, 2018. HEK293-RXFP1, relaxin-stimulated cAMP HTRF, 30 min; active compounds read low. 350,000 tested, 0.59% active. Relaxin receptor 1 (Homo sapiens), Q9HBX9. activity change, negative = inhibition, % at 57.5 µM;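 active means activity change of -60% or lower, but not beyond a set lower limit; inconclusive means change between -60% and -40%, or beyond the set limit; inactive means change above -40%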; further: on the % scale 0 is the no-effect control and ±100 the full control effect
* hit, by the source's call; ? = inconclusive; . = not tested or not shown; ! = a repeat was not active; [ ] = remark or other dose. Unless noted, the call rests on the fitted dose curve; in most records, active means well fitted curve in the direction sought with a large enough effect; inconclusive means small, poorly fitted or top-dose-only effect, or another doubt; inactive means no such curve, though single readings can be large; an effect the other way counts as inactive or inconclusive.

SMILES	PKM2 activator	miR-21 reporter	RXFP1 agonist	GALK inhibitor	Luc counter	RXFP1 antag
CCc1nc2ccc(C(=O)NCCc3ccc(OC)cc3OC)cc2nc1CC	.	8%	-1%	.	.	-71*
O=C(N/N=C/c1ccccc1C(=O)O)c1cc(-c2ccc3c4c(cccc24)CC3)n[nH]1	3%	-21%	0%	-1%	-1%	-65*
Cc1ccc2sc(N(CCCN(C)C)C(=O)c3ccc(Br)s3)nc2c1C	4%	-2%	7%	-2%	-2%	-77*
Cn1c(CCNC(=O)c2ccco2)nc2cc(NC(=O)c3ccco3)ccc21	-7%	-41%	0%	-1%	-4%	5
CC(=O)c1c(C)[nH]c(C(=O)Nc2ccc(S(=O)(=O)N(C)C)cc2)c1C	7.1µM*	0%	1%	1%	.	-8
Brc1ccc(-c2ccc(CNCCSc3nnnn3-c3ccccc3)o2)cc1	.	?	14µM*	.	.	6
CC(C)CC(=O)N1CCN(c2ccc(NC(=O)c3ccco3)cc2)CC1	0%	-3%	1%	-2%	.	-11
COC(=O)C(C)(C)ONC(=O)Nc1ccccc1Br	-2%	-5%	1%	-2%	1%	.
N/C(=N\OC(=O)c1cccc(F)c1)c1ccccc1	-47%	-50%	0%	6%	11µM*	3
COCCCNc1nc2ccccc2nc1NS(=O)(=O)c1cc(Cl)ccc1Cl	.	8%	2%	-3%	.	0
COc1cccc(NC(=O)CN(C)CC(=O)Nc2ccc(Cl)cc2[N+](=O)[O-])c1	3.2µM*	0%	0%	0%	1%	-11
COc1ccc(NC(=O)Cc2ccc(Cl)c(Cl)c2)cn1	7%	-17%	1%	-4%	-1%	3
CC1=C(C(N)=O)C(c2cccc(C)c2)n2nc(-c3ccc(Cl)cc3)nc2N1 (stereo not drawn)	.	7%	1%	.	.	-62*
Cc1cc(-c2nc3ccccc3[nH]2)ccc1N	-44%	1%	2%	7%	10µM*	-3
OCCCNCc1ccc(N(c2ccccc2)c2ccccc2)cc1	4%	0%	0%	0%	.	-69*
Cc1ccc(CSc2nnc(SCC(=O)N/N=C/c3c[nH]c4ccccc34)s2)cc1	25µM*	8%	4%	-3%	1%	-26
Cc1cccc(CC(Cc2nc3ccccc3[nH]2)c2nc3ccccc3[nH]2)c1 (stereo not drawn)	-7%	19%	-2%	0%	2%	-15
Nc1ccc(O)c2c1C(=O)c1ccccc1C2=O	0%	-12%	2%	.	13µM*	.
O=C1Nc2ccc(Br)cc2/C1=C/C(=O)c1ccccc1	.	.	.	.	.	-82*
Cc1ccc(NC(=O)c2ccc(Cl)c(N3C(=O)C=CC3=O)c2)cc1	20µM*	16%	0%	-1%	-1%	?
O=S(=O)(c1cccc(C(F)(F)F)c1)N1c2ccccc2-n2cccc2[C@H]1c1cccnc1	.	.	.	.	-5%[7.66 µM]	.
COCCn1c(-c2ccc3ccccc3c2)nc2c1c(=O)[nH]c(=O)n2CC(C)C	7%	-6%	0%	12%	.	-12
CS(=O)(=O)c1ccc(NCCc2ccccn2)c([N+](=O)[O-])c1	14µM*	-13%	1%	-2%	.	-2
N/C(=N\OC(=O)c1ccc(F)cc1)c1nonc1N	-56%	-22%	1%	5%	11µM*	-18
O=C1c2sccc2-c2cccc3cccc1c23	.	.	.	.	.	-1
SMILES	PKM2 activator	miR-21 reporter	RXFP1 agonist	GALK inhibitor	Luc counter	RXFP1 antag
CCN1CCN(c2cc(N3CCc4ccccc4C3)c(F)cc2[N+](=O)[O-])CC1	10%	13%	1%	3%	.	-115*
O=S(=O)(c1ccccc1)N1CCN(S(=O)(=O)c2ccccc2)C1	6%	-4%	0%	-3%	0%	-6
N=c1ccn2c(n1)O[C@H]1[C@@H](O)[C@@H](CO)O[C@H]12	.	.	.	.	2%	.
CCCCC/C=C\C\C=C/C=C/C=C/[C@@H](SCC(N)C(=O)O)[C@@H](O)CCCC(=O)O (stereo partly drawn)	.	.	.	.	1%	.
O=c1[nH]c(CN2CCN(c3ccccc3O)CC2)nc2scc(-c3ccccc3Cl)c12	20%	17%	0%	-1%	.	-15
CCOC(=O)N1CCC(n2c(=O)[nH]c3cc(Cl)ccc32)CC1	.	.	.	.	.	-20
Cc1ccsc1/C=C/c1ccc2ccccc2n1	-25%	-3%	4%	0%	11µM*	-9
CCc1ccc(/C=C2\CN(CC)Cc3c2nc2ccccc2c3C(=O)O)cc1	13µM*	-7%	-3%	4%	-1%	-9
Cc1cccc(/C(N)=N/OC(=O)c2ccc3c(c2)OCO3)c1	-75%	-46%	1%	15%	10µM*	-11
O=C(N/N=C/c1ccccc1)C(=O)N/N=C/c1ccccc1	-10%	-1%	1%	-3%	.	-6
CN(C)CCCN(C(=O)c1ccc2c(c1)OCCO2)c1nc2ccc(Cl)cc2s1	0%	-26%	1%	5%	.	.
Cc1cc(NC(=O)CSc2ccc(-c3ccc(F)cc3)nn2)no1	7.1µM*	-4%	1%	5%	-2%	-4
CCOC(=O)c1c(NS(=O)(=O)c2cccc(OC)c2)sc2c1CCC2	16µM*	3%	0%	-3%	0%	-23
CCNC(=S)NNC(=O)c1cc(-c2ccc(OCC)cc2)nc2ccccc12	9%	?	1%	.	1µM*	-10
Cc1cc(/C=C2\SC(=S)NC2=O)c(C)[nH]1	-16%	-35%	1%	1%	2%	-111*
Cc1cc(C)c2sc(N3CCN(C(=O)C4CC4)CC3)nc2c1	.	-53%	2%	.	.	.
O=C(c1ccco1)N1CCNCC1	.	.	.	.	.	16
COc1ccc(NC(=O)/C(Cl)=C(/Cl)S(=O)Cc2ccccc2Cl)cn1 (stereo not drawn)	?	?	0%	-1%	3%	-118*
O=C(Cc1noc2ccccc12)Nc1ccccn1	-8%	-84%	2%	1%	-4%	4
Cc1cc(=O)[nH]c(N/N=C/c2sccc2C)n1	-38%	-38%	-6%	-1%	11µM*	12
COc1ccc(NC(=O)c2cc3c(=O)n4ccccc4nc3n2C)cc1OC	-3%	-9%	2%	-3%	0%	-11
Cc1ccc(CSc2nc3cccnc3n2Cc2ccc(C(=O)NC3CCCCC3)cc2)cc1	.	-17%	20µM*	.	.	-4
